40 compounds from PubChem BioAssay (NCI) can be followed below.

Structures are written as SMILES. “And” between values parts separate entries of the source, which are not always exact repeats. Equal values may be shown once. This is part of a sample that, as a whole, favours compounds with a hit. Of some 83,000 tested, about 20% had one in any assay.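 Negative percent growth values reflect cell death: -40 means 40% of the cells present at the start died, and -100 means all died.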 Unmarked numbers belong to inactive results. The source made the active and inactive calls. Where a SMILES comes first, the peptide text is derived from it.

The assay has as its system COLO 205 colon. As to the kind of experiment: NCI-60 one-dose screen, 48 h (100 = growth as untreated, 0 = no growth, -100 = all killed). The conditions noted are these: 10 µM unless noted. As for the experimental part:
Cells are grown in 96 well plates and exposed to the test compound for 48 hours. Compounds are tested at a single concentration, which is 10^-5 M for most compounds. The reported endpoint is percent growth (GI% or GIPRCNT), where numbers from 0 - 100% represent growth inhibition, and numbers from -100% - 0 represent cell death. For example, a value of 40 represents 60% growth inhibition. A value of 0 means no net growth occurred over the course of the experiment. A value of -40 indicates 40% of cells at the beginning of the experiment died by the end of the experiment. A value of -100 means all cells are dead at the end of the experiment.
NCI-60 Human Tumor Cell Lines Screen was performed using the standard one-dose NCI protocol, which is described in more detail at https://dtp.cancer.gov/discovery_development/nci-60/default.htm.
Compounds with GIPRCNT values below 10 were considered active. Activity score was based on GIPRCNT using the following formula: […]
Score is 0 for GIPRCNT values of 100 or above, 50 for GIPRCNT values of 0, and 100 for GIPRCNT values of -100.
On to `C/C(=C\c1ccccc1)c1ccccn1`, for which the growth was 114%.

With `CC1(C)COC(=S)N1`, the growth is 124%.

`O=C1OC(c2ccccc2)=N/C1=C\c1ccccc1`: the growth was 113%.

For `NC(Cc1c[nH]c2ccccc12)C(=O)O` (stereo not given), the growth is 117% and 103%.

For `Nc1nc(N)c2[nH]cnc2n1`, the growth is 97.6%.

Turning to `ClCCOCCOc1ccc(C2CCCCC2)cc1`, the growth was 111%.

Regarding `CCc1cc(C)cc(O)c1`, the growth was 116%.

Turning to `COc1ccc(N/C=C/C2=[N+](C)c3ccccc3C2(C)C)c(OC)c1`, the growth was 99.5%.

Turning to `Nc1ncnc2c1ncn2C1OC(COP(=O)(O)O)C(O)C1O` (stereo not given), the growth is 130%.

With `CCN(CCNS(C)(=O)=O)c1ccc(N)c(C)c1`, the growth is 69.6% and 107%.

On to `CC(C)(O)C(=O)O`, for which the growth is 104%.

As to `O=CN1CCCCC1`, the growth was 136%.

Turning to `CN(C)c1ccc(/C=C\C(=O)c2ccccc2)cc1`, the growth is 104% and 99.2%.

For `O=C(Cc1ccccc1)c1ccc(O)c(Cl)c1`, the growth was 55.4%.

For the compound `CCOC(=O)c1c(C)cc(=O)oc1C`, the growth was 116%.

Turning to `CC1CCC2(OC1)OC1CC3C4CC=C5CC(O)CCC5(C)C4CCC3(C)C1C2C` (stereo not given), the growth was 111%.

In the case of `OCCN1CCCCCCC1`, the growth is 104%.

Regarding `NC1CCC(C(=O)O)CC1` (stereo not given), the growth is 105% and 107%.

With `CC(=O)OC(C)C(=O)NCC(C)O` (stereo not given), the growth is 107%.

With `O=c1n(CC2CO2)c(=O)n(CC2CO2)c(=O)n1CC1CO1` (stereo not given), the growth was 74.8%.

For the compound `OCC1OC(O)C(O)C(O)C1O` (stereo not given), the growth was 108%.

Regarding `N#CC(C#N)N=Nc1cc(Cl)ccc1Cl`, the growth was 110%.

For `Cc1cc(-c2ccc(N=Nc3ccc4c(S(=O)(=O)O)cc(S(=O)(=O)O)c(N)c4c3O)c(C)c2)ccc1N=Nc1ccc2c(S(=O)(=O)O)cc(S(=O)(=O)O)c(N)c2c1O`, the growth is 111%.

Regarding `O=C(O)/C=C\C(=O)Nc1cccc2ccccc12`, the growth was 95.4% and 108%.

Take `Brc1ccc(SSc2ccc(Br)cc2)cc1`: the growth was 90.6%.

For the compound `CC1CCC2(C(=O)O)CCC3(C)C(=CCC4C5(C)CCC(O)C(C)(C)C5CCC43C)C2C1C` (stereo not given), the growth is 78.5% and 110%.

As to `Fc1ccc([I+]c2ccc(F)cc2)cc1`, the growth was 62.2%.

Turning to `C#CCOC(=O)Nc1ccccc1`, the growth was 106%.

On to `CC(C)C(C)(C)c1ccc(O)cc1`, for which the growth was 108%.

As to `CCCCCCCCCCNC(=O)CI`, the growth is -20% (active).

Turning to `O=[N+]([O-])c1cccc(SSc2cccc([N+](=O)[O-])c2)c1`, the growth was 82.1%.

Turning to `CCCCNc1ccc(Nc2ccccc2)cc1`, the growth was 85%.

With `CN(C)CC1CCCCCC(CN(C)C)C1=O` (stereo not given), the growth was -80.9% (active).

Take `Cl`: the growth was 115%.

Turning to `NC(=O)NCCCC(N)C(=O)O` (stereo not given), the growth is 106%.

For `N#CC(C#N)N=Nc1ccc(Cl)cc1`, the growth is -33.9% (active).

Take `CCCCOC(=O)/C=C\C(=O)NC(N)=O`: the growth was 87.7%.

In the case of `CC1=C/C(O)CC(=O)Cc2nc(co2)C(=O)N2CCC=C2C(=O)OC(C(C)C)C(C)/C=C\C(=O)NC/C=C\1` (stereo not given), the growth was 74.3%.

For `COc1cc(C(O)C2C(=O)OCC2C2(c3ccc4c(c3)OCO4)SCCCS2)cc(OC)c1OC` (stereo not given), the growth was 94.2%.

As to `NC(Cc1ccccc1)C(=O)NC(Cc1ccccc1)C(=O)O` (stereo not drawn) (H-Phe-Phe-OH; configuration not given here), the growth was 107% and 110%.
